# ± gives the standard deviation of the averaged measurements. Of roughly 5,400 targets only a part is listed; those with the largest changes were picked by preference.
# Compound: Nc1nc2c(ncn2[C@@H]2O[C@H](COP(=O)(O)OP(=O)(O)OP(=O)(O)O)[C@@H](O)[C@H]2O)c(=O)[nH]1 [guanosine triphosphate]
# Assay: NP40-soluble protein abundance relative to vehicle (solubility fold change) (ratio); higher = more soluble protein in presence of GTP
# Method: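 Solubility proteome profiling in Jurkat crude lysate. Lysate was treated with Mg-GTP (0.1-10 mM) for 10 min at room temperature and 3 min at 37 °C, then solubilised with 0.8% NP40 and benzonase, followed by ultracentrifugation. Proteins were quantified by TMT10 LC-MS/MS; the value is the NP40-soluble abundance relative to the NP40-processed vehicle, from 3 independent experiments.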
# Sequence of UniProt Q15283 (Q15283 whole entry, one chain of several): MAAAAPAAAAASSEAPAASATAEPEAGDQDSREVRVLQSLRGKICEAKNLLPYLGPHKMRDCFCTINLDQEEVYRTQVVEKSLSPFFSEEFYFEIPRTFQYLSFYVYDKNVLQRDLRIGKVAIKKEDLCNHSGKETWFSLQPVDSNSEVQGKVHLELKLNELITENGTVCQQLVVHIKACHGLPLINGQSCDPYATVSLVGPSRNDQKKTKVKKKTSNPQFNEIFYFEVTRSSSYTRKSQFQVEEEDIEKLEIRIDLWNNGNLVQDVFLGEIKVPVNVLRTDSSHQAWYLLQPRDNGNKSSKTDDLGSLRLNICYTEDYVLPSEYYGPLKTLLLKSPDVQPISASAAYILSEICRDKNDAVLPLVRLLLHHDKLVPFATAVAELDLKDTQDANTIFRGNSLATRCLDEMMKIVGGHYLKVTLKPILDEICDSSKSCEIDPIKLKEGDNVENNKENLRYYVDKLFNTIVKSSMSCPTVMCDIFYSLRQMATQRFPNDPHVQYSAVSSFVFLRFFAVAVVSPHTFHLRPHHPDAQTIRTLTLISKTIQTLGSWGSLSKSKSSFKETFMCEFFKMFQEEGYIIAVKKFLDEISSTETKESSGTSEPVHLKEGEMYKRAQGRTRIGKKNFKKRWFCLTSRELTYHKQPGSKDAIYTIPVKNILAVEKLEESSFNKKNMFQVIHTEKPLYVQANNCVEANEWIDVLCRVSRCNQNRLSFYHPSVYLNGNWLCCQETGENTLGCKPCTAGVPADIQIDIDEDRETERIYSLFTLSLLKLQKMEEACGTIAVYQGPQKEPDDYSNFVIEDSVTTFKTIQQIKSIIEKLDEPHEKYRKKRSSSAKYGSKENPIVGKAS
# Sequence of UniProt Q9Y520 (Q9Y520 whole entry, one chain of several): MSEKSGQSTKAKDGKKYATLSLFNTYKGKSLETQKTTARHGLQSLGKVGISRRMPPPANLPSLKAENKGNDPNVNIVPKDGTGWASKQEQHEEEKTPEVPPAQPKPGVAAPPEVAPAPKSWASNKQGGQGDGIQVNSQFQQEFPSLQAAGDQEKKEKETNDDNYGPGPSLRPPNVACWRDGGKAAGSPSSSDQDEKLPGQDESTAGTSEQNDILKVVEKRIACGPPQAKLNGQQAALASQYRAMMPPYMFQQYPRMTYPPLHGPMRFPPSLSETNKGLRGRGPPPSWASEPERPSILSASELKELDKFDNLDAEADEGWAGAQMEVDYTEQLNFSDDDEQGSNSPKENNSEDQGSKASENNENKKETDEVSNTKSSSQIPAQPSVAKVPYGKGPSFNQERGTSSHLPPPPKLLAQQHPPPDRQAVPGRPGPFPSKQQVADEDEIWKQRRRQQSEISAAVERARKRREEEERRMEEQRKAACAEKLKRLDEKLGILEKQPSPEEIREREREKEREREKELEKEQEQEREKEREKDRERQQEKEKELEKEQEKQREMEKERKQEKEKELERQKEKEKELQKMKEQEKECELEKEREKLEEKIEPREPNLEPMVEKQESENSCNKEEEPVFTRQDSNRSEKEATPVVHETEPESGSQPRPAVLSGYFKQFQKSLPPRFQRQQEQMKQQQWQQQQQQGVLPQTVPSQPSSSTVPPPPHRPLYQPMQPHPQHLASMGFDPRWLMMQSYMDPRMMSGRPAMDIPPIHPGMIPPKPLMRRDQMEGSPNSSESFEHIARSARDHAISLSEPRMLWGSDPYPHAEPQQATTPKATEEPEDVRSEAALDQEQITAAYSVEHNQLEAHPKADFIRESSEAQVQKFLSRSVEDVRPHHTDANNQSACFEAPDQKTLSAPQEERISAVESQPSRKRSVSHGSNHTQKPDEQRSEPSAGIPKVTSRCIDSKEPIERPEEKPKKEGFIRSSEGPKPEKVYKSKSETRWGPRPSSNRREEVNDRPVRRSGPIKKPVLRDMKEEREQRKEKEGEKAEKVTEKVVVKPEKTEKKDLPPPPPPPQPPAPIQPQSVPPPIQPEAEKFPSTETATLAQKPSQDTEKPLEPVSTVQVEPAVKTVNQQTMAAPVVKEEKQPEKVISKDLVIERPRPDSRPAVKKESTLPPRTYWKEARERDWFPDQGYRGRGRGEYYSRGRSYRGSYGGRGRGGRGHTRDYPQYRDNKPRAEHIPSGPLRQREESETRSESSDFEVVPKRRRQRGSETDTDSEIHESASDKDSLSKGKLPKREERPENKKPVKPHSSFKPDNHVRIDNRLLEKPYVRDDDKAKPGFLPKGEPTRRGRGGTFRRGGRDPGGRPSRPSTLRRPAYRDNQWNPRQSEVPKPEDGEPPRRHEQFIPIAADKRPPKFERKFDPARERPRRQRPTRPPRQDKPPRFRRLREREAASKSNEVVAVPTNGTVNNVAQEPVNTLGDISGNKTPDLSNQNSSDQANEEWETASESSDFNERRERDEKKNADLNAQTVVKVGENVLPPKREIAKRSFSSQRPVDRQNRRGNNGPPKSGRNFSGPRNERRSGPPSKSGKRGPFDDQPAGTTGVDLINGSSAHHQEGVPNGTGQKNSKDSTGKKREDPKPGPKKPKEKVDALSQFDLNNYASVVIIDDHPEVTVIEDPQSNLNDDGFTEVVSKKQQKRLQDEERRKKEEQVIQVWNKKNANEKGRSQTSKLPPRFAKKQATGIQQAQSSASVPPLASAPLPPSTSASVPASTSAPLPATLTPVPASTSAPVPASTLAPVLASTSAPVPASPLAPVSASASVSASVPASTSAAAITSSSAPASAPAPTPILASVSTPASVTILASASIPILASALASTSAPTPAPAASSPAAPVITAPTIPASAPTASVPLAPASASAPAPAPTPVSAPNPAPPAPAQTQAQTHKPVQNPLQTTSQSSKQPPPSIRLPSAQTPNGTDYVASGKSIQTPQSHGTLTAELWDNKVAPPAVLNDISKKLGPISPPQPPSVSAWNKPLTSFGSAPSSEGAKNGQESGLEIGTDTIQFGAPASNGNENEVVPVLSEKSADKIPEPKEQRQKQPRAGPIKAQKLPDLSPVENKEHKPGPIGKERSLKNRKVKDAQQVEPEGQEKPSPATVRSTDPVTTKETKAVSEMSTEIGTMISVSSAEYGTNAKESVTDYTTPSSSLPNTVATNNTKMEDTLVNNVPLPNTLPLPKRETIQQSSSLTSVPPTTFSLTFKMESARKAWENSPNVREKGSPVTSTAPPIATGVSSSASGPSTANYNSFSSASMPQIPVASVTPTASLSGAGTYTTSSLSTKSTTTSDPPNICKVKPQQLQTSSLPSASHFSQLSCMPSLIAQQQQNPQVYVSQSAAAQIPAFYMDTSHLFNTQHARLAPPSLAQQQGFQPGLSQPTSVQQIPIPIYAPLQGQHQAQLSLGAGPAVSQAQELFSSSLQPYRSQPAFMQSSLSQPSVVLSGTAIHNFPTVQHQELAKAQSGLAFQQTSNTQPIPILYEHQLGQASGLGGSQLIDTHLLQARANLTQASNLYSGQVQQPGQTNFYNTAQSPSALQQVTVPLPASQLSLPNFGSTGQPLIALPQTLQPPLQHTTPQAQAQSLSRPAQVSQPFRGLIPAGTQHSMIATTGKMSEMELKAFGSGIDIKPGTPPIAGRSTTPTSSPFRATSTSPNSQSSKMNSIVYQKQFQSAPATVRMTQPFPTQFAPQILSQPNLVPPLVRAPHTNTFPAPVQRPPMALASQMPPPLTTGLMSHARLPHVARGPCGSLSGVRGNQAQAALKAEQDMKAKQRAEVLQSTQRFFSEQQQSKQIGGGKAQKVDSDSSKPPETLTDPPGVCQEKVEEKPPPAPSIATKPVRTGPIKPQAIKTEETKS
# Sequence of UniProt Q9UM22 (Q9UM22 whole entry, one chain of several): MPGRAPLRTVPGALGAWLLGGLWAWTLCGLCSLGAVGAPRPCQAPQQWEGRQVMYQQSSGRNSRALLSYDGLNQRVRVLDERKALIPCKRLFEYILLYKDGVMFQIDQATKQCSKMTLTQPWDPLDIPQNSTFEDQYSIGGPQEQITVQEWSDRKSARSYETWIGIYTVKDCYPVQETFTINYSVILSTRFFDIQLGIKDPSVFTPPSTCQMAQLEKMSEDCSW
# Sequence of UniProt Q8N128 (Q8N128 whole entry, one chain of several): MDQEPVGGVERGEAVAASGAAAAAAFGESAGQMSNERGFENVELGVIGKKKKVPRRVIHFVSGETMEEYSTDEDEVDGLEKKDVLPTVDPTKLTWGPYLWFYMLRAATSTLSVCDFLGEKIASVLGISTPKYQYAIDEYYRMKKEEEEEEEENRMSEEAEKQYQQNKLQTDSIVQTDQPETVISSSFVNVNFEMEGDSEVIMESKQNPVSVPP
# Sequence of UniProt Q8NEY8 (Q8NEY8 whole entry, one chain of several): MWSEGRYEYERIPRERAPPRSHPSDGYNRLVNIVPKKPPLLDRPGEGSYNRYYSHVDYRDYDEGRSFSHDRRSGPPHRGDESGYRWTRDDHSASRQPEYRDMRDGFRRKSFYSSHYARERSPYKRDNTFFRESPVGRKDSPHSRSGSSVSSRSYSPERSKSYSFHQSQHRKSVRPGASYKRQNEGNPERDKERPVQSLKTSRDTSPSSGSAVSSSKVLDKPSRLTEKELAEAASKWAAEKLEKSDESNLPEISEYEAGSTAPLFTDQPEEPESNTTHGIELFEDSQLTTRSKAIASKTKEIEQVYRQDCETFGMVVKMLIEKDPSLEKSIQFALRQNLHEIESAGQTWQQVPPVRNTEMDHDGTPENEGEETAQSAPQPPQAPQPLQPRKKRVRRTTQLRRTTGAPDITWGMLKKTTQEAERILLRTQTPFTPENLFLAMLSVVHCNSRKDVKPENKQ
Target,NP40-soluble protein abundance (concentration: 0.1mM),NP40-soluble protein abundance (concentration: 0.5mM),NP40-soluble protein abundance (concentration: 1mM),NP40-soluble protein abundance (concentration: 2mM),NP40-soluble protein abundance (concentration: 4mM),NP40-soluble protein abundance (concentration: 6mM),NP40-soluble protein abundance (concentration: 8mM),NP40-soluble protein abundance (concentration: 10mM)
A0A0A0MSJ9|Q15283|Q15283-2 (UniProt Q15283),1.05 ± 0.057,1.07 ± 0.065,0.985 ± 0.018,0.998 ± 0.04,1.01 ± 0.054,0.967 ± 0.048,0.94 ± 0.067,0.927 ± 0.13
E7EPN9|Q9Y520|Q9Y520-4|Q9Y520-5|Q9Y520-7 (UniProt Q9Y520),1.01 ± 0.02,1.01 ± 0.054,1.1 ± 0.063,1.14 ± 0.073,1.24 ± 0.057,1.36 ± 0.075,1.53 ± 0.14,1.7 ± 0.2
G3V583|Q8N128|Q8N128-2 (UniProt Q8N128),0.912 ± 0.089,0.928 ± 0.084,0.869 ± 0.13,0.94 ± 0.16,0.887 ± 0.16,0.861 ± 0.14,0.87 ± 0.1,0.902 ± 0.14
D6RIH7|Q9UM22 (UniProt Q9UM22),0.918 ± 0.11,0.931 ± 0.14,0.91 ± 0.12,0.896 ± 0.13,0.902 ± 0.12,0.908 ± 0.13,0.88 ± 0.085,0.889 ± 0.11
F8W0Q9|Q8NEY8-2|Q8NEY8-8|Q8NEY8-9|Q8NEY8-3|Q8NEY8 (UniProt Q8NEY8),1.01 ± 0.022,1.08 ± 0.019,1.19 ± 0.058,1.28 ± 0.096,1.41 ± 0.18,1.45 ± 0.2,1.63 ± 0.22,1.77 ± 0.42

# — the supplement of paper PMC6411743
